Source: PubChem BioAssay (Tox21)
“And” between values parts separate entries of the source, which are not always exact repeats. Identical values can stand only once. Some compounds were tested as several samples or in several runs, with calls that do not always agree. The source made the active and inactive calls. A call without a number means that no potency is given here. Unless noted, the call rests on the fitted dose curve; in most records, active means well fitted curve in the direction sought with a large enough effect in the repeat runs; inconclusive means weak or mixed curves; inactive means no such curve, though single readings can be large; an effect the other way counts as inactive or inconclusive.

Tests used:
[1] = tested on: thyroid hormone receptor (rat, GH3 cells); experiment: qHTS assay to identify small molecule agonists of the thyroid receptor (TR) signaling pathway (AID 743066; calls by dose curve)
[2] = qHTS assay to identify small molecule antagonists of the estrogen receptor alpha (ER-alpha) signaling pathway - cell viability counter screen (AID 743074; calls by dose curve; further: nearly all actives have a fitted effect of over 45% in size; further: potency means the concentration at half of the fitted maximal effect)
[3] = molecular target: Estrogen receptor (Homo sapiens) (UniProt P03372); experiment: qHTS assay to identify small molecule agonists of the estrogen receptor alpha (ER-alpha) signaling pathway (AID 743075; calls by dose curve; further: potency means the concentration at half of the fitted maximal effect)
[4] = molecular target: Estrogen receptor (Homo sapiens) (UniProt P03372); experiment: qHTS assay to identify small molecule agonists of the estrogen receptor alpha (ER-alpha) signaling pathway using the BG1 cell line (AID 743079); conditions: BG1Luc4E2 cells, ERE-luciferase agonist, 22 h; activation: at 70.3 µM (top of the series); further: nearly all actives have a fitted effect of over 20% in size
[5] = qHTS assay to identify small molecule antagonists of the estrogen receptor alpha (ER-alpha) signaling pathway using the BG1 cell line - cell viability counter screen (AID 743081);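 further: compound given together with 17beta-estradiol as the ER stimulus; nearly all actives have a fitted effect of over 45% in size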
Aromatase (Homo sapiens) = Aromatase (Homo sapiens) (UniProt P11511); experiment: qHTS assay to identify aromatase inhibitors (AID 743083); further: nearly all actives have a fitted effect of over 55% in size; further: potency means the concentration at half of the fitted maximal effect
[6] = qHTS assay to identify aromatase inhibitors - cell viability counter screen (AID 743084);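 further: cells stimulated with testosterone during compound exposure; nearly all actives have a fitted effect of over 55% in size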; further: potency means the concentration at half of the fitted maximal effect
[7] = molecular target: Aryl hydrocarbon receptor (Homo sapiens) (UniProt P35869); experiment: qHTS assay to identify small molecule that activate the aryl hydrocarbon receptor (AhR) signaling pathway (AID 743085); further: nearly all actives have a fitted effect of over 15% in size; further: potency means the concentration at half of the fitted maximal effect;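 on activation: HG2L7.5c1 human HepG2 liver cells with stably integrated DRE-driven firefly reporter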
Procedure, shortened: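 Steps: seed HepG2-AhR-luc cells; allow 5 h at 37C; pin-transfer test compound or vehicle; incubate 24 h at 37C; add viability dye (30 min, 37C) and read fluorescence; add luciferase substrate (30 min, RT) and read luminescence.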

[8] = qHTS assay to identify small molecule that activate the aryl hydrocarbon receptor (AhR) signaling pathway - cell viability counter screen (AID 743086);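 further: HepG2 liver cells carrying the AhR DRE luciferase reporter; nearly all actives have a fitted effect of over 45% in size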
Procedure, shortened: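 HepG2-AhR-luc (HG2L7.5c1) cells, 4000/well, were preincubated 5 h at 37C, exposed to compound in qHTS format for 24 hr at 37C, then given CellTiter-Fluor for 30 min; viability was read as fluorescence in the reporter wells.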

[9] = molecular target: Peroxisome proliferator-activated receptor gamma (Homo sapiens) (UniProt P37231); experiment: qHTS assay to identify small molecule agonists of the peroxisome proliferator-activated receptor gamma (PPARg) signaling pathway (AID 743094; active means well fitted activation curve with a large enough effect in the signal ratio in the repeat runs, not every such curve was filed as active; inconclusive means weak or mixed curves, or effect the other way; inactive means no such curve, though single readings can be large or run the other way; the % refers to the signal ratio; further: potency means the concentration at half of the fitted maximal effect)
Procedure, shortened: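 Fluorescence-based beta-lactamase readout in HEK293H PPARg UAS-bla cells after 17 h compound exposure (37C) and 1 h B/G FRET substrate incubation at room temperature.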

[10] = qHTS assay for small molecule agonists of the antioxidant response element (ARE) signaling pathway (AID 743202; active means well fitted activation curve with a large enough effect in the signal ratio in the repeat runs, not every such curve was filed as active; inconclusive means weak or mixed curves, or effect the other way; inactive means no such curve, though single readings can be large or run the other way; the % refers to the signal ratio; further: potency means the concentration at half of the fitted maximal effect)
Procedure, shortened: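 Steps: seed ARE-bla HepG2 cells (2,000/well); incubate 5 h at 37 C; add compounds by pin tool; incubate 16 h at 37 C; add FRET substrate; read fluorescence after 2 h at RT.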

[11] = qHTS assay for small molecule activators of the heat shock response signaling pathway - cell viability counter screen (AID 743209); further: nearly all actives have a fitted effect of over 50% in size
Procedure, shortened: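 To flag cytotoxic compounds, HSE-bla HeLa cells plated at 1500 cells/well were dosed for 5 h at 37 C, followed by the reporter FRET read and then CellTiter-Glo, with luminescence recorded 30 min after reagent addition.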

[12] = qHTS assay to identify small molecule antagonists of the peroxisome proliferator-activated receptor gamma (PPARg) signaling pathway - cell viability counter screen (AID 743194); further: nearly all actives have a fitted effect of over 55% in size; further: potency means the concentration at half of the fitted maximal effect
Procedure, shortened: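 PPARg-UAS-bla HEK293H cells were plated, rested 5 h at 37 C, then treated with compounds plus rosiglitazone (50 nM final) for 17 h at 37 C; viability was then read by CellTiter-Glo luminescence after 30 min at room temperature.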

[13] = qHTS assay for small molecule agonists of the antioxidant response element (ARE) signaling pathway - cell viability counter screen (AID 743203; calls by dose curve; further: nearly all actives have a fitted effect of over 55% in size; further: potency means the concentration at half of the fitted maximal effect)
Procedure, shortened: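 Parallel cytotoxicity read-out for the ARE-bla screen: HepG2 reporter cells, 16 hrs with compounds, then CellTiter-Glo luminescence.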

[14] = qHTS assay for small molecule activators of the heat shock response signaling pathway (AID 743210; active means well fitted activation curve with a large enough effect in the signal ratio in the repeat runs, with a control signal flat, not every such curve was filed as active; inconclusive means weak or mixed curves; the % refers to the signal ratio;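 further: HeLa cells with beta-lactamase reporter driven by heat shock elements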)
Procedure, shortened: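 Activation of heat shock element-controlled beta-lactamase expression is measured in HeLa cells by LiveBLAzer FRET fluorescence, with compound exposure lasting 5 h at 37 C and substrate loading 2.5 h at room temperature.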

[15] = qHTS assay to identify small molecule antagonists of the thyroid receptor (TR) signaling pathway (AID 743065)
Procedure, shortened: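 GH3.TRE-Luc rat pituitary cells carrying two TR response elements driving luciferase were plated for 4 h, given compound plus 1 nM T3 (final), and incubated 23.5 h at 37 C. ONE-Glo luminescence measured reporter inhibition; CellTiter-Fluor fluorescence tracked cytotoxicity.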

[16] = molecular target: Estrogen receptor (Homo sapiens) (UniProt P03372); experiment: qHTS assay to identify small molecule antagonists of the estrogen receptor alpha (ER-alpha) signaling pathway (AID 743069; active means well fitted curve in the direction sought with a large enough effect in the signal ratio in the repeat runs, not every such curve was filed as active; inconclusive means weak or mixed curves, or effect the other way; inactive means no such curve, though single readings can be large or run the other way; the % refers to the signal ratio; further: potency means the concentration at half of the fitted maximal effect)
Procedure, shortened: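 Screening used a UAS-driven beta-lactamase reporter integrated into HEK293 cells expressing ER-alpha, stimulated with 17beta-estradiol alongside test compounds over 18 hr at 37C; signal came from LiveBLAzer B/G FRET fluorescence.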

[17] = qHTS assay to identify small molecule antagonists of the estrogen receptor alpha (ER-alpha) signaling pathway using the BG1 cell line (AID 743080; calls by dose curve;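 further: BG1 cells stimulated with 17beta-estradiol alongside compound; nearly all actives have a fitted effect of over 25% in size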; further: potency means the concentration at half of the fitted maximal effect)
Procedure, shortened: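 Endogenous full-length ER-alpha in BG1-Luc-4E2 cells drives a stably integrated 4×ERE luciferase gene; compounds were tested against 17beta-estradiol over 21.5 h, with luminescence and multiplexed viability fluorescence recorded.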

[18] = molecular target: Peroxisome proliferator-activated receptor gamma (Homo sapiens) (UniProt P37231); experiment: qHTS assay to identify small molecule antagonists of the peroxisome proliferator-activated receptor gamma (PPARg) signaling pathway (AID 743191; calls by dose curve; further: nearly all actives have a fitted effect of over 30% in size)
Procedure, shortened: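 GeneBLAzer PPARg UAS-bla HEK293H cells carrying a UAS-driven beta-lactamase reporter were plated at 3000 cells/well, preincubated 5 h at 37C, then given compound for 17 h at 37C; LiveBLAzer B/G FRET substrate was read after 1 h at room temperature.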

Estrogen receptor (Homo sapiens), sequence (P03372 whole entry, looked up): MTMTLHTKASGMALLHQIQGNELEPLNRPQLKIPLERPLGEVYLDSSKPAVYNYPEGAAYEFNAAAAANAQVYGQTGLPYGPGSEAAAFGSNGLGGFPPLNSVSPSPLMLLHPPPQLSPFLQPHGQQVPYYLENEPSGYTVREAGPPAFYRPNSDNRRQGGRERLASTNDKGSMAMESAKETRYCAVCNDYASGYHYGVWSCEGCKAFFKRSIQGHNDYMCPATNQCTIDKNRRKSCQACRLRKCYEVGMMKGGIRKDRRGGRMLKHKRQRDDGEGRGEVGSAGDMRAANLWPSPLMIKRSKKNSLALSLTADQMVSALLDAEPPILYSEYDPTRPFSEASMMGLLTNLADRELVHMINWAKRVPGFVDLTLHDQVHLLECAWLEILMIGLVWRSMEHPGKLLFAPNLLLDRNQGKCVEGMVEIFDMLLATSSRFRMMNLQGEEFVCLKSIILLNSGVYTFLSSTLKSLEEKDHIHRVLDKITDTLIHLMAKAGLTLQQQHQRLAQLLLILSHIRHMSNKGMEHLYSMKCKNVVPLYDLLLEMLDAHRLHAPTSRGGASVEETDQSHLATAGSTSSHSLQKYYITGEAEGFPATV
Aryl hydrocarbon receptor (Homo sapiens), sequence (P35869 whole entry, looked up): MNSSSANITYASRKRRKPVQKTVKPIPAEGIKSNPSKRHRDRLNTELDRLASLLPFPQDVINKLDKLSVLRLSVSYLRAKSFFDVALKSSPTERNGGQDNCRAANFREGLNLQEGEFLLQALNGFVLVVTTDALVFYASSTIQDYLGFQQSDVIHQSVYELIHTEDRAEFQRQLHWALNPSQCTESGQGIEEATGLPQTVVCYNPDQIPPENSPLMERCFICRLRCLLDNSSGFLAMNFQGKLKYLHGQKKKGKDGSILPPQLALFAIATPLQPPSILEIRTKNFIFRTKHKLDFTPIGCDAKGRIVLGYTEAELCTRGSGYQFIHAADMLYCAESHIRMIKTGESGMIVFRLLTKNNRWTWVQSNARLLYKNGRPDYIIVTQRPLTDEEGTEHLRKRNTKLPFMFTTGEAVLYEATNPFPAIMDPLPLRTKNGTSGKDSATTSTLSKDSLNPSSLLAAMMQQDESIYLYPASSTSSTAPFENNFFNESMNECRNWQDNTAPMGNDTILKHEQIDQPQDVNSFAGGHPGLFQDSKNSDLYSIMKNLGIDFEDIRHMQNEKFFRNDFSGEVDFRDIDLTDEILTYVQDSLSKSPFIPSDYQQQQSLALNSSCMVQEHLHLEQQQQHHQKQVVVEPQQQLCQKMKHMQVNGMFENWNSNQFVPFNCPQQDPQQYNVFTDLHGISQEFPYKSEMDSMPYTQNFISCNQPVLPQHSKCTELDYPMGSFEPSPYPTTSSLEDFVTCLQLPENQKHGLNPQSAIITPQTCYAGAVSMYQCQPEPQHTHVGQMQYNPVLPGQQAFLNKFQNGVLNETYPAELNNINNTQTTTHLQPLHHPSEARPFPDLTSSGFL
Aromatase (Homo sapiens), sequence (P11511 whole entry, looked up): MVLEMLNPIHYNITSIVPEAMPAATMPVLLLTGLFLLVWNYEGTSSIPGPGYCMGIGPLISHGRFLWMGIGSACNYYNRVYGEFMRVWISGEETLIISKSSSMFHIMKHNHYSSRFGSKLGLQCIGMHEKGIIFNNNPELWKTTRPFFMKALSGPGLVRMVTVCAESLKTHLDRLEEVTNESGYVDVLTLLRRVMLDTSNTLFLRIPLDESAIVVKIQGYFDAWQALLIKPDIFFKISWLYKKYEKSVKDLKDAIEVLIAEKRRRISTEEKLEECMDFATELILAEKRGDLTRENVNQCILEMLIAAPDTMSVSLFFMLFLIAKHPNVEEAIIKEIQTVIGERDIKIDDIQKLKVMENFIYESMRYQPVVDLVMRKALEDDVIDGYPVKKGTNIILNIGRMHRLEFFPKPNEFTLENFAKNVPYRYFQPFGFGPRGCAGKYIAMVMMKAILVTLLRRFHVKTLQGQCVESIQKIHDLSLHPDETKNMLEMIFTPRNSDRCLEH
Peroxisome proliferator-activated receptor gamma (Homo sapiens), sequence (P37231 whole entry, looked up): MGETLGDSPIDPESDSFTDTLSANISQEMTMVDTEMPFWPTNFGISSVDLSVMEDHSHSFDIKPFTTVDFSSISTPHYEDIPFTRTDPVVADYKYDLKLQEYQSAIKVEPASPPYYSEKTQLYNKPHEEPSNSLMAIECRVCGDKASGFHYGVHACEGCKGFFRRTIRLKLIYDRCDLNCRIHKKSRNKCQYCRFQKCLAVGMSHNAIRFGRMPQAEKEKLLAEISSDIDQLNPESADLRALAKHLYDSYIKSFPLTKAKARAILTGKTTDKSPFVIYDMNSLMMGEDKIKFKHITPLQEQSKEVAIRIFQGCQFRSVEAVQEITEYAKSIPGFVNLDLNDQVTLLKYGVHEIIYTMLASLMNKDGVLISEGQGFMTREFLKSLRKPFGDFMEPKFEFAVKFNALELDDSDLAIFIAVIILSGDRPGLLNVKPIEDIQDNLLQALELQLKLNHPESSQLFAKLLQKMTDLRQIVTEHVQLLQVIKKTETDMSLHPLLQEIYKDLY

Compound | outcome [1] | Potency [2] | Potency [3] | Potency [4] | Potency [5] | Potency (Aromatase (Homo sapiens)) | Potency [6] | Potency [7] | Potency [8] | Potency [9] | Potency [10] | Potency [11] | Potency [12] | Potency [13] | Potency [14] | Potency [15] | Potency [16] | Potency [17] | Potency [18] | activation [4]
O=C1C(=O)c2ccccc2C(O)=C1C1CCC(c2ccc(Cl)cc2)CC1 (stereo not given) | inactive | 2.04 µM (active) | inactive | inactive | inactive | inactive | inactive | 4.03 µM (active) | inactive | inactive | 6.68 µM (active) | inactive |  |  |  |  |  |  |  | 
Cc1[nH]cnc1CN1CCc2c(c3ccccc3n2C)C1=O |  | inactive |  |  | inactive | inactive | inactive |  | inactive | inactive | inactive | inactive | inactive | inactive | inactive |  |  |  |  | 
COc1cc(C(=O)NC2CCN(C)CC2)ccc1Nc1ncc2c(n1)N(C1CCCC1)CC(F)(F)C(=O)N2C |  | 40 µM (active) | inactive |  |  |  | 25 µM (active) | inactive |  | inactive |  |  | 50.4 µM (active) | 28.1 µM (active) | inactive | 62.8 nM (active) | 1.59 µM [inconclusive] (active) | 0.25 µM (active) |  | 
O=C(O)CCc1nc(-c2ccccc2)c(-c2ccccc2)o1 | inactive | inactive | inactive |  | inactive | inactive | inactive | inactive | inactive | 15.1 µM (active) |  | inactive |  | inactive | inactive |  | inactive | inactive | inactive | 
C[C@]12CC[C@@H]3c4ccc(O)cc4CC[C@H]3[C@@H]1CC[C@@H]2OC(=O)CCC1CCCC1 | inactive | inactive | 1.2 nM [inconclusive] (active) and 0.5 nM [inconclusive] (active) |  | inactive | inactive and 61.1 µM (active) | inactive | inactive | inactive | inactive | inactive |  |  | inactive |  |  |  | inactive | inactive | 60.2% (active) and 48.5% (active) and 30.3% (active)
COc1ccccc1N1CCN(CCCCNC(=O)c2ccc(-c3ccc(C(C)=O)cc3)cc2)CC1 | inactive | inactive | inactive | inactive |  | inactive | inactive | inactive | inactive | inactive |  | inactive |  | inactive | inactive |  | inactive |  | inactive | 
CC(=O)OCC(=O)NCCCOc1cccc(CN2CCCCC2)c1 |  | inactive |  |  | inactive | inactive | inactive |  | inactive | inactive | inactive | inactive | inactive | inactive | inactive |  |  |  |  | 
CCCCC(CC)CN (stereo not given) | inactive |  | inactive | inactive | inactive |  | inactive | inactive | inactive | inactive |  |  | inactive | inactive | inactive |  | inactive | inactive | inactive | 
CCOc1cccc(-n2cc(C(=O)N3CCN(c4cc(C(=O)O)c5ccccc5c4)CC3)nc2-c2ccc(C)cc2)c1 | inactive |  |  |  | inactive | inactive | inactive | inactive | inactive |  | 9.25 µM (active) | inactive | 18.6 µM (active) |  |  |  |  |  |  | 
C=CCc1ccccc1OCC(O)CNC(C)C (stereo not given) | inactive | inactive |  |  | inactive | inactive | inactive | inactive | inactive | inactive |  | inactive | inactive | inactive |  |  |  |  |  | 
O=C1c2ccccc2C(=O)N1CCc1noc(-c2ccc(CN3CCCCCC3)s2)n1 | inactive |  | inactive |  | inactive |  | inactive | 6.29 µM (active) |  | inactive | 6.29 µM (active) | inactive | inactive | inactive | inactive |  | inactive | 49.9 µM (active) |  | 
